The target in assay [1] is Catechol O-methyltransferase (Homo sapiens) (UniProt P21964). The assay is described as follows: Confirmatory Screen for Target Class Profiling of Small Molecule Inhibitors of Methyltransferases (AID 1745852). For activity change, negative = inhibition: % is set by controls: 0 for no effect and ±100 for the full control effect. Particulars: MTase-Glo luminescence, SAH detection, recombinant enzyme; measured here: COMT max response; stronger effect = lower value.
Assay [2] deals with Guanidinoacetate N-methyltransferase (Homo sapiens) (UniProt Q14353). Described as above. Particulars: MTase-Glo luminescence, SAH detection, recombinant enzyme; activity change, negative = inhibition: at 57.3 µM (top of the series) unless noted; series mostly up to 57.3 µM.
In assay [3] the target is Nicotinamide N-methyltransferase (Homo sapiens) (UniProt P40261). The assay is described as above. The conditions noted are these: MTase-Glo luminescence, SAH detection, recombinant enzyme; measured here: NNMT max response; stronger effect = lower value.
The target in assay [4] is Phenylethanolamine N-methyltransferase (Homo sapiens) (UniProt P11086). Described as above. Particulars: MTase-Glo luminescence, SAH detection, recombinant enzyme; measured here: PNMT max response; stronger effect = lower value.
Assay [5] deals with Glutathione peroxidase 1 (Homo sapiens) (UniProt P07203). The assay is described as follows: Primary qHTS Assay for Inhibitors of Recombinant Selenoprotein Glutathione Peroxidase 1 (GPX1) (AID 1845191). Note: nearly all actives have a fitted effect of over 65% in size. Particulars: recombinant GPX1, GR-coupled NADPH fluorescence, 15 min; series mostly up to 48.8 µM. The procedure, abridged:
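GR-coupled readout: NADPH consumption tracked by fluorescence, ex 340/em 450 nm, at t=0 and after 15 min at RT. Final mix 10 nM GPX1, 1 mM GSH, 0.5 mM CHP, 0.5 mM NADPH, 100 nM GR, 0.01% BSA, following 30 min enzyme–compound preincubation.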
A general note: Quantitative high-throughput screening tests each substance at several concentrations.

For assay [6], the target named is Phospholipid hydroperoxide glutathione peroxidase GPX4 (Homo sapiens) (UniProt P36969). The assay can be described thus: Primary qHTS Assay for Inhibitors of Recombinant Selenoprotein Glutathione Peroxidase 4 (GPX4) (AID 1845192). For activity change, negative = inhibition: % is set by controls: 0 for no effect and ±100 for the full control effect. Note: nearly all actives have a fitted effect of over 65% in size. Particulars: recombinant GPX4, GR-coupled NADPH fluorescence, 15 min; series mostly up to 50 µM. Put shortly: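 Steps: GPX4 plus compound, 30 min RT; add GR/GSH/NADPH master mix; start with cumene hydroperoxide; read 340/450 nm fluorescence at 0 and 15 min. Finals were 200 nM GPX4, 1 mM GSH, 0.5 mM CHP, 0.5 mM NADPH, 100 nM GR.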

Assay [7] addresses Luciferin 4-monooxygenase (Photinus pyralis) (UniProt P08659). The assay is described as follows: Primary firefly luciferase (FLuc) qHTS assay for identification of artifact compounds. (AID 1845220).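 For activity change, negative = inhibition: plate controls were DMSO vehicle for no effect and no enzyme for full effect.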 Note: nearly all actives have a fitted effect of over 60% in size. The conditions noted are these: purified firefly luciferase, luminescence, 5 min; series mostly up to 54.1 µM. Put shortly: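 Titrated compounds were incubated 15 min at RT, protected from light, with luciferin and ATP at 10 uM; reaction started with 10 nM FLuc, luminescence imaged at 5 min, and concentration-response fitted by Hill equation.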

The subject of assay [8] is Nanoluciferase (engineered Oplophorus gracilirostris luciferase). The assay can be described thus: Primary Nanoluciferase (NLuc) qHTS assay for identification of artifact compounds. (AID 1845222).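 Note: NLuc secreted into diluted conditioned medium of S16 cells; 0% = DMSO and -100% = no enzyme.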 The conditions noted are these: NLuc-conditioned medium, Nano-Glo luminescence, 5 min; series mostly up to 54.1 µM. The procedure, abridged:
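qHTS format, against NLuc in S16 cell-conditioned medium. Nano-Glo substrate 1:100 was added after 15 min at room temperature. Luminescence was taken after a further 5 min.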

A short description of assay [9]: Primary redox qHTS assay for identification of artifact compounds. (AID 1845223).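 Note: 0% = DMSO and 100% = reference compound.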 The conditions noted are these: Amplex Red/HRP redox cycling with DTT, fluorescence; series mostly up to 53.8 µM. The procedure, abridged: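 Redox-cycling detection via DTT (250 uM final) oxidation coupled to Amplex Red (25 uM)/HRP (250 mU/mL) in HBSS. 15 min preincubation plus 30 min after DTT, room temperature. Ex/Em 525/598 nm; 4-parameter Hill fit against DMSO and 10 uM DA3003.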

Assay [10] is described as follows: NCATS anti-infectives library activity on HEK293 viability as a counter-qHTS vs the C. elegans viability qHTS (AID 1745854). Note: % is set by controls: 0 for no effect and ±100 for the full control effect. Particulars: HEK293 viability counter-screen; series mostly up to 41.8 µM. Put shortly:
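CellTiter-Glo luminescence, read on a CCD imager, scored viability of HEK293 cells after 24 hr compound exposure at 37C. Library tested in several concentrations, 1:5 steps, up to 41.7 uM; digitonin served as control.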

The nature of assay [11]: Primary fluorescence-based thiol-reactive (MSTI) qHTS assay for identification of artifact compounds. (AID 1845221). Note: nearly all actives have a fitted effect of over 65% in size. Note: potency is the fitted concentration of half-maximal effect. Particulars: MSTI thiol-reactivity probe, 1 h; series mostly up to 53.8 µM. The procedure, abridged: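 Thiol-reactive compounds detected by quenching of 4 uM MSTI fluorescence (525/598 nm) after 1 h room-temperature dark incubation in PBS pH 7.4, 2% DMSO. qHTS titration; percent inhibition Hill-fitted against Acetyl-MSTI/MSTI controls.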

Assay [12] is described as follows: Primary qHTS for inhibitors of nuclear receptor binding SET domain protein 2 (NSD2) in an RCH-ACV wild type WT cells (2C) (AID 1645877). Note: nearly all actives have a fitted effect of over 70% in size. Note: potency is the fitted concentration of half-maximal effect. The conditions noted are these: RCH-ACV (leukaemia line) NSD2 WT (2C) viability, CellTiter-Glo, 72 h; series mostly up to 44.9 µM.
Assay [13] is described as follows: Viability counterscreen for antagonist of constitutive androstane receptor (CAR) against the NCATS DSHEA and TCM libraries (AID 1794837).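 Note: compound exposure lasted 24 h before viability reading; 0% is about no effect.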 Particulars: CAR reporter cell line viability counterscreen, qHTS; series mostly up to 22 µM. The procedure, abridged:
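HepG2-CYP2B6-hCAR cells, 2,500/well, were exposed 24 hr at 37C to substances together with 48 uM CITCO (final). Viability was read as CellTiter-Fluor fluorescence (Ex/Em 405/540 nm) after 1 hr.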
A general note: The purpose of a counterscreen is to sort out artefacts and off-target activity.

Assay [14] is described as follows: Viability counterscreen for agonist of constitutive androstane receptor (CAR) against the NCATS DSHEA and TCM libraries (AID 1794838). Note: 0% is about no effect. Particulars: HepG2 cell viability counterscreen, CAR agonist assay, co-treated with 0.75 µM CAR antagonist; series mostly up to 40 µM. Put shortly: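 HepG2-CYP2B6-hCAR cells (2,500/well) treated 24 h at 37C with compounds plus 0.75 uM PK11195; viability read by CellTiter-Fluor fluorescence, Ex/Em 405/540 nm.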

For assay [15], the target named is Nuclear receptor subfamily 1 group I member 3 (Homo sapiens) (UniProt Q14994). The assay is described as follows: Primary qHTS for agonist of constitutive androstane receptor (CAR) against the NCATS DSHEA and TCM libraries (AID 1794839).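 Note: HepG2 cells expressing human CAR with a CYP2B6 reporter plus PK11195 antagonist; 0% is about no effect.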 The conditions noted are these: CAR agonist reporter cells, qHTS luminescence, CAR antagonist co-added at 0.75 µM; series mostly up to 22 µM. Put shortly: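 HepG2-CYP2B6-hCAR cells, 2,500/well, attached 5 h, then dosed with 0.75 µM PK11195 (final) for 24 h at 37 °C. Luciferase luminescence read (ONE-Glo); CellTiter-Fluor viability (Ex/Em 405/540 nm) in same wells; CITCO positive control.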

Assay [16] can be described thus: HepG2 viability counterscreen (readout 2: ATP content) against the NCATS DSHEA and TCM libraries (AID 1794840). Note: 0% is about no effect. Particulars: ATP content luminescence; series mostly up to 15.1 µM. Put shortly:
(§1)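 HepG2 cells, 1,000/well, attached ~4 h, then exposed ~24 h at 37C to substances. Protease activity read by fluorescence of 25 uM GF-AFC (Ex/Em 380/510 nm) after 30 min; ATP then by CellTiter-Glo luminescence.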

A short description of assay [17]: HepG2 viability counterscreen (readout 1: protease activity) against the NCATS DSHEA and TCM libraries (AID 1794841).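 Note: cells exposed to compounds for about 24 h before the protease read; 0% is about no effect.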 The conditions noted are these: qHTS concentration series; series mostly up to 15.1 µM. The procedure, abridged:
as §1

Inconclusive results are not listed. Active and inactive are the calls of the source. Calls come from the whole dose curve; as a rule, active = well fitted curve in the direction sought with a large enough effect; inconclusive = small, poorly fitted or top-dose-only effect, or another doubt; inactive = no such curve, though single readings can be large; an effect the other way counts as inactive or inconclusive.

Sequence of Catechol O-methyltransferase (Homo sapiens) (P21964 whole entry, looked up): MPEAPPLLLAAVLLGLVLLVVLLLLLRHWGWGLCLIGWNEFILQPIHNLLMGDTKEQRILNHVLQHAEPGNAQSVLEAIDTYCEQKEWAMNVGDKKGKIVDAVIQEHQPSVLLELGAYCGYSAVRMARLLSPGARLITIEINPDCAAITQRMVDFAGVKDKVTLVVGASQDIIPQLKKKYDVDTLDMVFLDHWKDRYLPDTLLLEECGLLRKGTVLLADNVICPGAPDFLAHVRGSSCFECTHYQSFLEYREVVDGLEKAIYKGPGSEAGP
Sequence of Phospholipid hydroperoxide glutathione peroxidase GPX4 (Homo sapiens) (P36969 whole entry, looked up): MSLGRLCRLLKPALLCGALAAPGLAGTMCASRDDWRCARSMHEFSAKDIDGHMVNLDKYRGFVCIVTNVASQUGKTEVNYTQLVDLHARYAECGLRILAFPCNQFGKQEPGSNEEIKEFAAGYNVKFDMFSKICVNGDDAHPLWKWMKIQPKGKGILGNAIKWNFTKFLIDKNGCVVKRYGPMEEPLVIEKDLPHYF
Sequence of Phenylethanolamine N-methyltransferase (Homo sapiens) (P11086 whole entry, looked up): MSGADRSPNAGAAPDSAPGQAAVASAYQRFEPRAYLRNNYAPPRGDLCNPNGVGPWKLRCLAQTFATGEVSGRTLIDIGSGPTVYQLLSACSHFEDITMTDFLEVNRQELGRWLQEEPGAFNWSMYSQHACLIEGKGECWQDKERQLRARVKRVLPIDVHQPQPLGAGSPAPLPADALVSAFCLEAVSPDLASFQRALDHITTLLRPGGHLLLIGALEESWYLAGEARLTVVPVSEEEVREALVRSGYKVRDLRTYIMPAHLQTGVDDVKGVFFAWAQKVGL
Sequence of Nicotinamide N-methyltransferase (Homo sapiens) (P40261 whole entry, looked up): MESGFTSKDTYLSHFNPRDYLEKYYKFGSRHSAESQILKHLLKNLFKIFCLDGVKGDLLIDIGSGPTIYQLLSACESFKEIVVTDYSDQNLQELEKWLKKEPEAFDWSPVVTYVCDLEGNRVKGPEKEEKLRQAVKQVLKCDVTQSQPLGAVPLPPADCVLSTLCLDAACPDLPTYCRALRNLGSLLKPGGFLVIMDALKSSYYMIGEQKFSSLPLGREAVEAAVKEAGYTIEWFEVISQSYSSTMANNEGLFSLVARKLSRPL
Sequence of Glutathione peroxidase 1 (Homo sapiens) (P07203 whole entry, looked up): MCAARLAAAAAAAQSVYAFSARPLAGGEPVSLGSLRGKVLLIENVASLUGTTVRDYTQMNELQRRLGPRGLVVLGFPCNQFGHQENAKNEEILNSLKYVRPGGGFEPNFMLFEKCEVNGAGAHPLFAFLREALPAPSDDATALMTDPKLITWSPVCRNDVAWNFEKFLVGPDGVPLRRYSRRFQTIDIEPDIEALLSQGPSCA
Sequence of Nuclear receptor subfamily 1 group I member 3 (Homo sapiens) (Q14994 whole entry, looked up): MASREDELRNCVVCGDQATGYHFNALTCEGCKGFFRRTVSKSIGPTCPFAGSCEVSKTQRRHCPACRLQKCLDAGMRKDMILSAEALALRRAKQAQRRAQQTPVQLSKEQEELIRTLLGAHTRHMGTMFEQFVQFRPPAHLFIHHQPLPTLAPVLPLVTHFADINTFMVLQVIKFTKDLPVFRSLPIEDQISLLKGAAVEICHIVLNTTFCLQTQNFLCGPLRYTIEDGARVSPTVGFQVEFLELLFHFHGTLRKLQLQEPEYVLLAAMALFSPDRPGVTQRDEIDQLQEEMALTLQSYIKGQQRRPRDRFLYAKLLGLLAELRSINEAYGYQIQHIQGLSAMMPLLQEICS

Consider `c1cc(OCCCN2CCCCC2)ccc1CN1CCCCC1`, for which the activity in assay [1] was -4.16%; in [3], -0.228%; in assay [4] it was -0.509%. Further, the activity change, negative = inhibition in [2] was -2.14%. Further, the Potency result in assay [5], in assay [6], in [7], in assay [8] and in [9] was “inactive” in each case.
With `N#C[C@@H]1CCCN1C(=O)CNC12CC3CC(CC(O)(C3)C1)C2`, the Potency result in assay [10], in [5], in assay [6], in assay [7], in [11] and in assay [8] was “inactive” each time. Further, in [9], the Potency entry is “inactive”.
For `O=C1CSc2ccccc2N1Cc1cccc(C(F)(F)F)c1`, the activity in assay [1] is -10.1%; in [3], -46.9%; in assay [4] it was -11.4%. In [2], the activity change, negative = inhibition was -5.12%. In addition, the Potency result in [5], in [6], in assay [7], in [11], in assay [8] and in assay [9] was “inactive” throughout.
On to `NCc1c[nH]c(=S)n1[C@@H]1CCc2c(F)cc(F)cc2C1`, for which the Potency entry in assay [12], in assay [7], in assay [8] and in assay [9] was “inactive” each time.
In the case of `C=C1C(=O)OC2CC3(C)C(CC12)C(C)=CC(O)C3OC(C)=O` (stereo not given), the activity in [1] is -65.4%; in assay [3], 1.24%; in [4] it was -2.5%. Further, the activity change, negative = inhibition in assay [2] worked out at 0%. The Potency result in assay [5], in assay [6], in [7], in assay [8] and in assay [9] was “inactive” in each case. In addition, in assay [11], the Potency is 5850 nM (active).
For the molecule `C=C(F)c1sc(CNCCCNc2cc(=O)c3ccccc3[nH]2)c(C)c1Br`, the activity is -1.13% in assay [1], -33.7% in assay [3] and -2.47% in assay [4]. Further, the activity change, negative = inhibition in assay [2] was -1.39%. Moreover, the Potency entry in assay [6], in [7], in assay [11], in [8] and in assay [9] was “inactive” each time.
With `CCOCc1nc2c(N)nc3ccccc3c2n1CC(C)(C)O`, the Potency result in assay [10], in assay [5], in [6], in assay [7], in [11] and in [8] was “inactive” in each case. In addition, in assay [9], the Potency result is “inactive”.
For `CCc1c(C)nc2c(-c3cnn(-c4cc(CO)ccn4)c3)c[nH]n2c1=O`, the Potency result in assay [12], in assay [7] and in [8] was “inactive” each time.
On to `N#Cc1cnc2cnc(NCc3cccnc3)cc2c1Nc1ccc(F)c(Cl)c1`, for which the figures for the activity in [1], in assay [3] and in [4] were -10.6%, -57.3% and -6.2%, respectively. For the same molecule, in assay [2], the activity change, negative = inhibition was -3.05%. Besides, the Potency entry in assay [5], in [6], in assay [7], in assay [11], in assay [8] and in assay [9] was “inactive” each time.
With `CCN(CC)Cc1ccc(C(=O)N(CCc2ccccc2OC)[C@@H]2CCNC2)cc1`, the Potency entry in assay [10], in assay [6], in assay [7], in assay [11], in assay [8] and in assay [9] was “inactive” each time.
For `CN(C)C/C=C/C(=O)Nc1cc2c(Nc3ccc(F)c(Cl)c3)ncnc2cc1OC1CCOC1` (stereo not given), the Potency in [12] is 2300 nM (active). The Potency result in [7], in assay [11], in assay [8] and in assay [9] was “inactive” each time.
Regarding `C[C@@]12CC[C@@H]3[C@@](CC[C@H]4[C@@]3(C)CCC[C@@]4(C)C(=O)O)(CC1=O)C2`, the outcome in assay [13], in assay [14], in assay [15], in [16] and in [17] was “inactive” in each case. In addition, the Potency result in assay [5], in assay [6], in assay [7], in [11] and in [8] was “inactive” throughout.
For the molecule `CCC(C)C(=O)O[C@H]1CCC=C2C=C[C@H](C)[C@H](CC[C@@H](O)C[C@@H](O)CC(=O)O)[C@H]21` (stereo not given in full), the Potency entry in assay [5], in [6], in assay [7], in [11] and in assay [8] was “inactive” throughout.
Take `C=CC(=O)Nc1cc(Nc2nccc(-c3c[nH]c4ccccc34)n2)c(OC)cc1N(C)CCN(C)C`: the Potency entry in [5], in assay [6], in assay [7] and in [8] was “inactive” throughout. Further, the Potency in [11] was 1680 nM (active).

These data come from PubChem BioAssay (NCATS).
